Laboratory results as given in PubChem BioAssay (NCATS).
Records with an inconclusive call do not appear. Active and inactive are the calls of the source. The call rests on the fitted dose curve; in most records, active means well fitted inhibition curve with a large enough effect; inconclusive means small, poorly fitted or top-dose-only effect; inactive means flat fitted curve, though single readings scatter.

Legend:
Assay in all cases: qHTS profiling for inhibitors of Plasmodium falciparum proliferation (AID 504749); further: nearly all actives have a fitted effect of over 60% in size
Settings in all cases: P. falciparum in erythrocytes, SYBR Green DNA, 72 h; series mostly up to 28.7 µM
ATS95 = test system: ATS95
Procedure, shortened: (§1)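 Fluorescence of SYBR Green-bound parasite DNA, read at 485/535 nm, served as the growth measure. Infected erythrocytes were cultured with compound 72 h; artemisinin (0.29 uM) and DMSO wells defined the normalization range.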

C2A = test system: C2A
Procedure, shortened: as §1

CP211 = test system: CP211
Procedure, shortened: as §1

CP217 = test system: CP217
Procedure, shortened: as §1

CP250 = test system: CP250
Procedure, shortened: as §1

CP252 = test system: CP252
Procedure, shortened: as §1

CP256 = test system: CP256
Procedure, shortened: as §1

CP262 = test system: CP262
Procedure, shortened: as §1

CP265 = test system: CP265
Procedure, shortened: as §1

CP266 = test system: CP266
Procedure, shortened: as §1

CP269 = test system: CP269
Procedure, shortened: as §1

CP325 = test system: CP325
Procedure, shortened: as §1

CP329 = test system: CP329
Procedure, shortened: as §1

ECU = test system: ECU
Procedure, shortened: as §1

FAB9 = test system: FAB9
Procedure, shortened: as §1

P93_24 = test system: P93_24
Procedure, shortened: as §1

PAD = test system: PAD
Procedure, shortened: as §1

PC15 = test system: PC15
Procedure, shortened: as §1

PC26 = test system: PC26
Procedure, shortened: as §1

SC27B = test system: SC27B
Procedure, shortened: as §1

Measured: Potency

C[C@]12CC[C@H]3c4ccc(O)cc4CC[C@@H]3[C@H]1CC[C@@H]2OP(=O)(O)O
inactive: ATS95 | C2A | CP211 | CP217 | CP250 | CP252 | CP256 | CP262 | CP265 | CP266 | CP269 | CP325 | CP329 | ECU | FAB9 | P93_24 | PAD | PC15 | PC26 | SC27B

N[C@@H](Cc1ccccc1)C(=O)O
inactive: ATS95 | C2A | CP211 | CP217 | CP250 | CP252 | CP256 | CP262 | CP265 | CP266 | CP269 | CP325 | CP329 | ECU | FAB9 | P93_24 | PAD | PC15 | PC26 | SC27B
